# Experimental data published in PubChem BioAssay (NCATS).
# Inconclusive results are not listed. Where a call stands in place of a potency, no number is given. Unmarked numbers belong to inactive results. The source made the active and inactive calls. The call rests on the fitted dose curve; in most records, active means well fitted inhibition curve with a large enough effect; inconclusive means small, poorly fitted or top-dose-only effect; inactive means flat fitted curve, though single readings scatter. Where a SMILES comes first, the peptide text is derived from it. Bridges are numbered along the chain shown (N, C = ends). [ ]: non-standard residue; d: D form. NMeY = CN[CH](Cc1ccc(O)cc1)C(=O)O
# Key:
# NIH3T3 [1] = experiment: Cytotoxic Profiling of Annotated Libraries Using Quantitative High-Throughput Screening (AID 1296008); settings: Five cell lines viability, CellTiter-Glo ATP luminescence, 48-72 h; max response: stronger effect = lower value
# Summary of the method: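 Cytotoxicity was measured as CellTiter-Glo ATP luminescence, read after 10 min at room temperature. Compound treatment of the cells lasted 48 or 72 hr at 37 degrees Celsius in a qHTS format.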
# HACAT = experiment: qHTS assay to identify novel small-molecules to repurpose for Merkel cell carcinoma treatment (AID 1296009); settings: MCC and control cell lines, CellTiter-Glo viability, 72 h; series mostly up to 44.8 µM
# Summary of the method: (§1)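 Cell viability measured by CellTiter-Glo following 72 hr compound treatment at 37 degree celsius, with NPC and MIPE libraries tested in 8- and 11-point concentration series.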
# NIH3T3 [2] = experiment: as above; settings: MCC and control cell lines, CellTiter-Glo viability, 72 h; at 44.8 µM (top of the series) unless noted
# Summary of the method: as §1
# HEK293T = experiment: as above; settings: MCC and control cell lines, CellTiter-Glo viability, 72 h; at 44.8 µM (top of the series) unless noted
# Summary of the method: as §1
# MCC-13 = experiment: as above; settings: MCC and control cell lines, CellTiter-Glo viability, 72 h; series mostly up to 46 µM
# Summary of the method: as §1
# MCC-26 = experiment: as above; settings: MCC and control cell lines, CellTiter-Glo viability, 72 h; series mostly up to 46 µM
# Summary of the method: as §1
# MKL-1 = experiment: as above; settings: MCC and control cell lines, CellTiter-Glo viability, 72 h; series mostly up to 46 µM
# Summary of the method: as §1
# MKL-2 = experiment: as above; settings: MCC and control cell lines, CellTiter-Glo viability, 72 h; series mostly up to 46 µM
# Summary of the method: as §1
# UISO = experiment: as above; settings: MCC and control cell lines, CellTiter-Glo viability, 72 h; series mostly up to 46 µM
# Summary of the method: as §1
# WaGa = experiment: as above; settings: MCC and control cell lines, CellTiter-Glo viability, 72 h; series mostly up to 46 µM
# Summary of the method: as §1
# Further: nearly all actives have a fitted effect of over 60% in size.
compound,measurement,setting,value
CC1=CC(=O)[C@]2(O[C@@H]3O[C@@H](C)[C@H](O)[C@@H](O)[C@H]3OC(=O)/C=C/c3ccccc3)C=CO[C@@H](O[C@@H]3O[C@H](CO)[C@@H](O)[C@H](O)[C@H]3O)[C@H]12,outcome,NIH3T3 [1],inactive
same,Potency,HACAT,inactive
same,outcome,NIH3T3 [2],inactive [at 17.4 µM]
CC1(C)CC[C@]2(C(=O)O)CC[C@]3(C)C(=CCC4[C@@]5(C)C[C@@H](O)[C@H](O)C(C)(C)C5CC[C@]43C)C2C1 (stereo partly specified),max response,NIH3T3 [1],4.86%
same,outcome,HEK293T,inactive [at 17.4 µM]
C[C@H](Nc1ncnc2nc[nH]c12)c1cc2ccc(F)cc2nc1-c1ccccn1,max response,NIH3T3 [1],-0.749%
same,outcome,HEK293T,inactive
COC(=O)C1=CO[C@@H](O[C@@H]2O[C@H](CO)[C@@H](O)[C@H](O)[C@H]2O)[C@@H]2C(COC(C)=O)=C[C@H](O)[C@H]12,outcome,NIH3T3 [1],inactive
same,Potency,HACAT,inactive
same,outcome,NIH3T3 [2],inactive [at 17.4 µM]
CN(C)CCn1cc(S(=O)(=O)c2cccc(F)c2)c2cccnc21,max response,NIH3T3 [1],-4.92%
same,outcome,HEK293T,inactive
CCc1c(C)nc2c(-c3cnn(-c4cc(CO)ccn4)c3)c[nH]n2c1=O,max response,NIH3T3 [1],-6.61%
same,outcome,HEK293T,inactive
C=C1C(O)CC2C(C(=O)O)=COC(O[C@@H]3O[C@H](COC(=O)/C=C/c4ccc(O)cc4)[C@@H](O)[C@H](O)[C@H]3O)C12 (stereo partly specified),max response,NIH3T3 [1],-4.95%
same,outcome,HEK293T,inactive [at 17.4 µM]
COc1cc2occc2c(O[C@@H]2O[C@H](CO)[C@@H](O)[C@H](O)[C@H]2O)c1CCC(=O)O,max response,NIH3T3 [1],1.36%
same,outcome,HEK293T,inactive [at 17.4 µM]
O=C(O)c1ccccc1NCCc1ccccc1,max response,NIH3T3 [1],2.83%
same,Potency,HACAT,inactive
same,outcome,MCC-13,inactive
same,outcome,MCC-26,inactive
same,Potency,MKL-1,inactive
same,Potency,MKL-2,inactive
same,Potency,UISO,inactive
same,Potency,WaGa,inactive
C[C@H](CCC(=O)O)[C@H]1CC[C@H]2[C@@H]3C[C@H](O)[C@@H]4C[C@H](O)CC[C@]4(C)[C@H]3CC[C@]12C,outcome,NIH3T3 [1],inactive
same,Potency,HACAT,inactive
same,outcome,NIH3T3 [2],inactive
CC1CC2OC3(OC2C(C)(C)O)C1C1(C)CCC24CC25CCC(O[C@@H]2OC[C@@H](O)[C@H](O)[C@H]2O)C(C)(C)C5CC=C4C1(C)C3O (stereo partly specified),max response,NIH3T3 [1],0.0478%
same,outcome,HEK293T,inactive [at 17.4 µM]
CCCCCCOc1cc2c(cc1N(C)c1ncc(C(=O)O)cn1)C(C)(C)CCC2(C)C,outcome,NIH3T3 [1],inactive
same,Potency,HACAT,inactive
same,outcome,NIH3T3 [2],inactive
COC(=O)C1=CO[C@@H](O[C@@H]2O[C@H](CO)[C@@H](O)[C@H](O)[C@H]2O)[C@@H]2C(CO)=CC[C@]12O,max response,NIH3T3 [1],1.93%
same,outcome,HEK293T,inactive [at 17.4 µM]
COC(=O)CC(C)(O)CC(=O)OCc1ccc(O[C@@H]2O[C@H](CO)[C@@H](O)[C@H](O)[C@H]2O)cc1 (stereo partly specified),max response,NIH3T3 [1],-2.06%
same,outcome,HEK293T,inactive [at 17.4 µM]
CNC(C)C(=O)NC(C(=O)N1CCCC1c1nc(C(=O)c2ccc(F)cc2)cs1)C1CCCCC1 (stereo unspecified),outcome,NIH3T3 [1],inactive
same,Potency,HACAT,inactive
same,outcome,NIH3T3 [2],inactive
CC(=O)C=C=C1C(C)(C)CC(O[C@@H]2O[C@H](CO)[C@@H](O)[C@H](O)[C@H]2O)CC1(C)O (stereo partly specified),max response,NIH3T3 [1],4.66%
same,outcome,HEK293T,inactive
CC(=O)OC1CC2C3(C)CCC(OC(=O)CC(=O)O)C(C)(C)C3CCC2(C)C2(C)CCC(C3(C)CCC(=O)O3)C12 (stereo unspecified),max response,NIH3T3 [1],2.16%
same,outcome,HEK293T,inactive [at 17.4 µM]
O=C(O)CC(=O)OC[C@H]1O[C@@H](Oc2ccc3c(c2)OC[C@H]2c4cc5c(cc4O[C@@H]32)OCO5)[C@H](O)[C@@H](O)[C@@H]1O,max response,NIH3T3 [1],-8.59%
same,outcome,HEK293T,inactive [at 17.4 µM]
CCC(C)/C=C(C)/C=C/c1cc2c(cn1)C(=O)C(C)(OC(C)=O)C(O)=C2Cl (stereo unspecified),outcome,NIH3T3 [1],inactive
same,Potency,HACAT,inactive
same,outcome,NIH3T3 [2],inactive
CCC(C)C1NC(=O)C2CCCN2C(=O)C(NC(C)=O)C(C)OC(=O)C(Cc2ccc(OC)cc2)N(C)C(=O)C2CCCN2C(=O)C(C(C)C)NC1=O (stereo unspecified) (Ac-TPIVP[NMeY](Me); ester 1-C; configuration not given here),outcome,NIH3T3 [1],inactive
same,Potency,HACAT,inactive
same,outcome,NIH3T3 [2],inactive [at 17.4 µM]
CCOCCOC(=O)/C=C/c1ccc(OC)cc1,max response,NIH3T3 [1],-3.67%
same,outcome,HEK293T,inactive
same,outcome,MCC-13,inactive
same,outcome,MCC-26,inactive
same,Potency,MKL-1,inactive
same,Potency,MKL-2,inactive
same,Potency,UISO,inactive
same,Potency,WaGa,inactive
CO/N=C(/C(=O)N[C@@H]1C(=O)N2C(C(=O)O)=C(Cn3ccc(=N)n3CCO)CS[C@H]12)c1csc(N)n1,outcome,NIH3T3 [1],inactive
same,Potency,HACAT,inactive
same,outcome,NIH3T3 [2],inactive
CC1(C)CCC[C@@]2(C)C1[C@H](OC(=O)/C=C/C=C/C(=O)O)C=C1COC(=O)[C@@]12O (stereo partly specified),outcome,NIH3T3 [1],inactive
same,Potency,HACAT,inactive
same,outcome,NIH3T3 [2],inactive
Nc1nc(-n2cc(C(=O)O)c(=O)c3cc(F)c(N4CC(O)C4)c(Cl)c32)c(F)cc1F,max response,NIH3T3 [1],2.73%
same,outcome,HEK293T,inactive
CC1=C(C(=O)O)/C(=C\CO[C@@H]2O[C@H](CO)[C@@H](O)[C@H](O)[C@H]2O)C(OC(=O)/C=C\c2ccc(O)cc2)C1 (stereo partly specified),max response,NIH3T3 [1],-21.6%
same,outcome,HEK293T,inactive [at 17.4 µM]
